In PubChem BioAssay AID1159580 (chemical genetic matrix, 2015):
The campaign covered roughly 5,500 compounds. About 2,000 (36%) were called active. Inconclusive results (about 18%) are left out. No stated cut-off is given here; in the data, active means normalized growth mostly below about 0.91 (no sharp cut-off); inconclusive means no clear call, values can overlap the other calls; inactive means mostly above about 0.92. The list shows a part of the results.

Experiment: chemical genetic growth profiling, strain panel (AID 1159580);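 further: tested at 20 µM; growth read once vehicle control cultures reached saturation at 30 °C; 1 = growth at the plate median or of vehicle wells; lower values mean less growth of the strain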
Conditions: S. cerevisiae deletion strains, growth OD

Measured: normalized growth

CC(CC(=O)C(O)C(C)(C)O)C1C(=O)CC2(C)C3=CCC4C(C)(C)C(OC5OCC(O)C(O)C5O)CCC45CC35C(O)CC12C (configuration not stated)
inactive: locus YAL021C, strain ccr4, hits give low values 1.01 | locus YAL026C, strain drs2, hits give low values 1.01 | locus YAL030W, strain snc1, hits give low values 1.01 | locus YBL061C, strain skt5, hits give low values 1.01 | locus YBR009C, strain hhf1, hits give low values 1.01 | locus YBR023C, strain chs3, hits give low values 1.02 | locus YBR171W, strain sec66, hits give low values 1.03 | locus YBR231C, strain swc5, hits give low values 1.01 | locus YBR279W, strain paf1, hits give low values 1.02 | locus YCL011C, strain gbp2, hits give low values 1.01 | locus YCL016C, strain dcc1, hits give low values 1.01 | locus YCL061C, strain MRC1, hits give low values 1.01 | locus YCL069W, strain vba3, hits give low values 1 | locus YCR088W, strain abp1, hits give low values 1.02 | locus YDL005C, strain med2, hits give low values 1.01 | locus YDL040C, strain nat1, hits give low values 1.02 | locus YDR001C, strain nth1, hits give low values 1.01 | locus YDR069C, strain doa4, hits give low values 1.01 | locus YDR137W, strain rgp1, hits give low values 0.974 | locus YDR159W, strain sac3, hits give low values 1.02 | locus YDR195W, strain ref2 0.987 | locus YDR297W, strain sur2, hits give low values 1.01 | locus YDR334W, strain swr1, hits give low values 1.02 | locus YDR335W, strain msn5, hits give low values 1.02 | locus YDR392W, strain spt3, hits give low values 1.04 | locus YEL003W, strain gim4, hits give low values 1.01 | locus YEL037C, strain rad23, hits give low values 1.07 | locus YEL061C, strain CIN8 (second series), hits give low values 1.01 | locus YER015W, strain faa2, hits give low values 1.01 | locus YER016W, strain bim1, hits give low values 1.02 | locus YER111C, strain swi4, hits give low values 1.01 | locus YER155C, strain BEM2 (second series), hits give low values 1.02 | locus YFR010W, strain ubp6, hits give low values 1.01 | locus YGL167C, strain pmr1, hits give low values 1.01 | locus YGL173C, strain kem1, hits give low values 1.03 | locus YGL227W, strain vid30, hits give low values 1.01 | locus YGL240W, strain doc1, hits give low values 1.01 | locus YGL253W, strain hxk2, hits give low values 1.02 | locus YHR013C, strain ard1, hits give low values 1.02 | locus YHR027C, strain rpn1, hits give low values 1.01 | locus YHR142W, strain chs7, hits give low values 1 | locus YJL092W, strain hpr5, hits give low values 1.02 | locus YJL095W, strain BCK1 (second series), hits give low values 1.01 | locus YJL115W, strain asf1, hits give low values 1.01 | locus YJL129C, strain trk1, hits give low values 1.02 | locus YJL154C, strain vps35, hits give low values 1.02 | locus YJL164C, strain tpk1, hits give low values 1.03 | locus YJL166W, strain qcr8, hits give low values 1.01 | locus YJL187C, strain SWE1, hits give low values 1.01 | locus YKL160W, strain elf1, hits give low values 1.01 | locus YKR026C, strain gcn3, hits give low values 1.02 | locus YKR091W, strain srl3, hits give low values 1.02 | locus YLL001W, strain dnm1, hits give low values 1.03 | locus YLL026W, hits give low values 1.02 | locus YLL041C, strain sdh2, hits give low values 1.01 | locus YLR027C, strain aat2, hits give low values 1 | locus YLR221C, strain rsa3, hits give low values 1.01 | locus YLR258W, strain gsy2, hits give low values 1.02 | locus YLR262C, strain YPT6 (second series), hits give low values 1.02 | locus YLR320W, strain mms22, hits give low values 1.03 | locus YLR342W, strain FKS1, hits give low values 1.01 | locus YLR357W, strain rsc2, hits give low values 1.02 | locus YLR370C, strain arc18, hits give low values 0.995 | locus YLR384C, strain iki3, hits give low values 1.01 | locus YML120C, strain ndi1, hits give low values 1.02 | locus YMR058W, strain fet3, hits give low values 1.01 | locus YMR125W, strain sto1, hits give low values 1.03 | locus YMR129W, hits give low values 1.01 | locus YMR205C, strain PFK2, hits give low values 1.02 | locus YMR231W, strain pep5, hits give low values 1 | locus YNL071W, strain lat1, hits give low values 1.01 | locus YNL209W, strain ssb2, hits give low values 1.01 | locus YNL248C, strain rpa49, hits give low values 1.01 | locus YNL322C, strain KRE1 (second series), hits give low values 1.01 | locus YNR049C, strain mso1, hits give low values 1.02 | locus YOR001W, strain rrp6, hits give low values 1.01 | locus YOR070C, strain gyp1, hits give low values 1.01 | locus YOR080W, strain dia2, hits give low values 1.02 | locus YOR083W, strain WHI5, hits give low values 1.02 | locus YOR106W, strain vam3, hits give low values 1 | locus YOR265W, strain rbl2, hits give low values 1.01 | locus YOR270C, strain vph1, hits give low values 1.02 | locus YOR290C, strain snf2, hits give low values 1.02 | locus YPL051W, strain arl3, hits give low values 1.01 | locus YPL078C, strain atp4, hits give low values 1.02 | locus YPL106C, strain sse1, hits give low values 1 | locus YPL240C, strain hsp82, hits give low values 1.02
